Shown is part of a subset that was picked to be rich in hits.
Pf Dd2 inh: blocks in vitro growth of P. falciparum Dd2; Potency, µM (top dose mostly 28.9 µM), inactives show at the highest dose activity, negative = inhibition, hits mostly inhibitors; P. falciparum Dd2 growth, SYBR Green, 72 h; hit rate 4.3% among 120,000; AID 1347417; active = well fitted inhibition curve with a large enough effect;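 also: plate controls were DMSO vehicle for no effect and reference drug for full effect; nearly all actives have a fitted effect of over 65% in size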
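Infected erythrocytes (Dd2, 0.3% parasitemia, 2.5% hematocrit final) are added to compound in RPMI-1640/Albumax II medium, grown 72 h at 37C in low oxygen, then lysed with saponin/Triton-X containing SYBR Green and read by fluorescence.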
* = called active by the depositor; i = inactive; [ ] = dose if it differs, or a comment. Potency is read from the fitted curve at half-maximal effect.

SMILES	Pf Dd2 inh
CC(C)(C)C(=O)N1CCC(F)(c2nc(-c3ccncc3)no2)CC1	-16%
Cc1nc([C@@H]2CN(C(=O)CCc3c(C)noc3C)C[C@H]2C(N)=O)n[nH]1	i
CC1(C(=O)N2CCN(c3ncccn3)CC2)CCOCC1	1%
CCOC(=O)c1c(C)oc2nc(C)nc(N(C)Cc3ccccc3)c12	13µM*
CCC(NC(=O)c1ccc(C)c(NC(=O)C2CC2)c1)c1ncnn1CC (centres undefined)	9%
COC[C@@H]1CN(C(=O)c2ccc3ncccc3c2)C[C@H]1c1ccncc1	-2%
COc1ccc(OCC(=O)Nc2ccc(Cl)c(-c3nc4ncccc4o3)c2)cc1	7.9µM*
COc1ccc(-c2nc(-c3ccccc3)c(-c3ccc(F)cc3)[nH]2)c(OC)c1C	11µM*
OC1(c2csc(CN3CCOCC3)n2)CCN(Cc2ccc(C(F)(F)F)cc2)CC1	7%
Cc1ccc(-n2c(/C=C\c3ccc(F)cc3)nc3ccccc3c2=O)cc1Cl	i
COc1ccc(-c2ccc3nc(-c4ccc(SC)cc4)oc3c2)c(OC)c1OC	i
O=C(N[C@@H]1CCOC[C@H]1Oc1ccccn1)c1ccc(N2CCCC2=O)cc1	-6%
Cc1ccc(-c2nnc3c4ccccc4c(-c4ccccc4)nn23)cc1	19%
Cc1cc(CNC(=O)[C@@H]2CCC[C@@H](NC(=O)CC(C)C)CN(C)C(=O)C2)no1	5%[44.1 µM]
CCCc1nc2sc3c(N4CCCCC4)ncnc3c2c2c1CCCC2	24%
N#Cc1cccc(NC(=O)O[C@@H]2CO[C@H]3[C@@H]2OC[C@@H]3Nc2nccc(-c3cccc(C#N)c3)n2)c1	i
COC[C@H]1CCCN1C(=O)C[C@@H]1O[C@H](CNC(=O)NC(C)C)[C@@H](O)[C@H]1O	35%[44.1 µM]
Cc1ccccc1-n1c(SCc2ccc(Cl)cc2)nc2[nH]ncc2c1=O	10µM*
CCCN(Cc1ccncc1)C(=O)c1cnc(-c2ccccn2)[nH]c1=O	13µM*
CN(C)C(=O)c1cccc2c1CCN2C(=O)c1ccc(F)cc1	i
CCOc1ccc(NC(=O)CC2Nc3cccc4cccc(c34)NC2=O)cc1 (centres undefined)	8%
CC(C)NC(=O)c1cc(-c2ccc(S(C)(=O)=O)cc2)c2cnn(C)c2n1	3.2µM*
Cc1cccc(C(=O)N2CCc3cc(CNC(=O)c4ccnn4C)ccc32)c1	i
O=C(CCC1CCN(C(=O)c2ccccc2F)CC1)NC1CC1	-15%
CCN(CC)c1cc(CCC(=O)NCCc2ccccn2)ccn1	-13%
SMILES	Pf Dd2 inh
Cc1c2cnn(-c3ccccc3)c(=O)c2c(C)n1CC(=O)N1CCN(c2cccc(Cl)c2)CC1	25%
COc1ccc(Nc2ncncc2-c2nc(-c3ccccc3)no2)cc1OC	i
Cc1ccc(-n2ncc3c(NC4CCCCCC4)ncnc32)cc1Cl	i
Cc1cccc(C(=O)N2CCN(c3cc(C(F)(F)F)ncn3)CC2)c1	2%
CC(=O)N1Cc2ccccc2CC2(CCN(CC3CCNCC3)C2)C1 (centres undefined)	13%
CC1(C)[C@H](Cc2cc(CN3CCCCC3)on2)C[C@@H]1NCc1ccccn1	-6%[44.1 µM]
O=C1c2c(nc(CNCc3cnccn3)n2Cc2ccccc2)NCCN1Cc1cccc(Cl)c1	2.2µM*
Fc1ccc(CNC2(Cc3cc(-c4ccccc4)on3)COC2)cc1	-11%[44.1 µM]
CCc1ccc(CNC(=O)c2cc(-c3ccc(Br)s3)nc3ccccc23)cc1	i
CCc1noc(-c2ccn3c(CNC(=O)c4cc(C)ccc4C)nnc3c2)n1	11%
CSc1ccccc1OCc1cc(C(=O)NCCN2CCCCC2CO)no1 (centres undefined)	11µM*
COc1ccc(CN2CCc3oc(C)c(C(=O)NC4CCN(C)CC4)c3C2)cc1	10µM*
CC(C)CN[C@H]1CO[C@H]2[C@@H]1OC[C@@H]2Nc1nccc(-c2cccs2)n1	-12%[44.1 µM]
Cc1cc(-c2nc(C3CCOC3)no2)c2ccccc2n1 (centres undefined)	1%
Cc1c(F)cccc1NC(=O)N1CCCC(c2noc(COc3ccccc3)n2)C1 (centres undefined)	-86%
Cc1cc(C[C@@H]2COC[C@@H]2NC(=O)c2cc3cc(F)ccc3n2C)on1	-7%
CC(=O)NCCNC(=O)C[C@@H]1CCNC[C@@H]1Cc1cc(-c2ccccc2)on1	15%[44.1 µM]
O=C(CCc1ccc(O)cc1)N1CC[C@H](N2CCOCC2)[C@H](CCCO)C1	1%
CCCSc1nnc2n(-c3ccc(OC)cc3)c(=O)c3c4c(sc3n12)COC(C(C)C)C4 (centres undefined)	10µM*
CC1CCC2(CC1)NC(=O)N(CC(=O)NC1CCCCC1)C2=O (centres undefined)	1%
CC(C)N1C(=O)C2(CCCCC2)C1C(=O)NCc1cc(F)cc(F)c1 (centres undefined)	-19%
Cc1csc(NC(=O)c2nc(C(O)c3ccccc3)oc2C)n1 (centres undefined)	i
CC1CCCCN1C(=O)CSc1nc(-c2ccccc2)no1 (centres undefined)	10µM*
CNC(=O)[C@@H]1CN(C(=O)Cc2c(F)cccc2Cl)C[C@H]1COC	3%
Cc1ccc(-c2cc(N3CCC(CNC(=O)c4ccc(=O)[nH]c4)CC3)n[nH]2)cc1	13µM*
SMILES	Pf Dd2 inh
O=C1CCN(S(=O)(=O)c2ccccc2)CCCC(C(=O)NCCc2ccccn2)CCN1 (centres undefined)	11%
CN1C(=O)C(Cc2nc(-c3ccc4nc[nH]c4c3)no2)N(C)C1=O (centres undefined)	-13%
O=C1CCN(C2CCOCC2)CCCC(c2nc(-c3cccnc3)no2)CCN1 (centres undefined)	-1%
COc1ccc(F)c(CN2CCCC(O)(CN3CCCCC3)C2=O)c1 (centres undefined)	i
COc1ccc(NC(=O)N2CCc3c(C(=O)N(C)C)cccc32)cc1	i
Cc1noc(C)c1CN1CCCC(COc2ccccc2C(=O)N2CCC(C)CC2)C1 (centres undefined)	-3%
CN(CC1(C)CCOCC1)C(=O)c1cc(Cl)ccc1F	-5%
CCOC(=O)C[C@@H]1C[C@@H](C(C)C)[C@H](CNC(=O)c2ccc(F)cc2)C=C1C	11µM*
COc1ccc(-c2nnc(SCC(=O)N3CCCCC3)o2)cc1	-22%
Cn1ccnc1-c1ccc(N2CC[C@](C)(O)[C@@H](O)C2)nn1	0%
COC(=O)c1ccccc1NC(=O)Cn1cccc1-c1nc(-c2ccccc2)no1	21%
Cc1ccc(-c2nnc(CN3CCC4(CC3)CC(=O)N(CC(C)C)C4)o2)n1C	2%
Cc1cc(C)c(CNC(=O)c2cc(-c3cccc4[nH]ccc34)cc3ncn(C)c23)c(=O)[nH]1	i
Cc1cnc(C(=O)N2CCC(C(=O)N3CCCCCCNC(=O)CC3)CC2)cn1	37%
O=C1NC(=NC2CCCC2)C2(CCN(Cc3ccccc3)C2)N1c1cc(F)cc(F)c1 (centres undefined)	1.4µM*
